{"source": "paper PMC8384837", "about": "“Expanding the binding specificity for RNA recognition by a PUF domain”"}
{"molecular_target": "PUM1 PUF domain R4-VPA (Homo sapiens, UniProt Q14671 828-1176, N971V;H972P;Q975A)", "experiment": "yeast three-hybrid, YBZ-1, SC-Leu-His + 0.5 mM 3-AT, 4 days", "settings": "tags: N-Gal4 AD-HA kept; label: inside an RPR1-promoter hybrid RNA with tandem MS2 sites; ssRNA", "how_it_was_run": "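A centromeric plasmid in strain YBZ-1 co-expressed Pumilio-1 PUF domain libraries, randomized at the three base-contacting residues of each repeat, with matching RNA elements; the strain carries a LexA–MS2 coat fusion and a HIS3 reporter. After four days on SC-Leu (input) or SC-Leu-His + 0.5 mM 3-AT (selection), the repeat regions were PCR-amplified and Illumina-sequenced. The interaction score is the log change in variant frequency from input to selection, using log2 and a pseudocount of 1 where absent.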"}
{"sequence": "GGCUAGAACUAGUGGAUCCCCCGGCGCCCGGCGGCUCGAGCCCGGGUAAGUGUACAUAGUCUGCAUGCCGCCGGGCGCCAUGCCUGCAGGUCGACUCUAGAAAACAUG", "binding signal": "1.62 log2 enrichment (interaction score)"}
{"sequence": "GGCUAGAACUAGUGGAUCCCCCGGCGCCCGGCGGCUCGAGCCCGGGUAAGUGUAAAUAGUCUGCAUGCCGCCGGGCGCCAUGCCUGCAGGUCGACUCUAGAAAACAUG", "binding signal": "1.54 log2 enrichment (interaction score)"}
{"sequence": "GGCUAGAACUAGUGGAUCCCCCGGCGCCCGGCGGCUCGAGCCCGGGUAAGUGUAUAUAGUCUGCAUGCCGCCGGGCGCCAUGCCUGCAGGUCGACUCUAGAAAACAUG", "binding signal": "3.26 log2 enrichment (interaction score)"}
